Screening results from PubChem BioAssay.
FLuc modulator: counter-screen for miR-21 project: firefly luciferase inhibitors or activators | P08659 | purified FLuc, Km substrates, luminescence inhibition | Potency, µM (titrated, usually from 57.5 µM), inactives show at the highest dose activity change, negative = inhibition, actives largely listed as inhibitors | hit rate 6.9% among 360,000;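 also: plate controls were vehicle for no effect and reference inhibitor for full effect; nearly all actives have a fitted effect of over 55% in size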
Target sequence (P08659 whole entry, looked up): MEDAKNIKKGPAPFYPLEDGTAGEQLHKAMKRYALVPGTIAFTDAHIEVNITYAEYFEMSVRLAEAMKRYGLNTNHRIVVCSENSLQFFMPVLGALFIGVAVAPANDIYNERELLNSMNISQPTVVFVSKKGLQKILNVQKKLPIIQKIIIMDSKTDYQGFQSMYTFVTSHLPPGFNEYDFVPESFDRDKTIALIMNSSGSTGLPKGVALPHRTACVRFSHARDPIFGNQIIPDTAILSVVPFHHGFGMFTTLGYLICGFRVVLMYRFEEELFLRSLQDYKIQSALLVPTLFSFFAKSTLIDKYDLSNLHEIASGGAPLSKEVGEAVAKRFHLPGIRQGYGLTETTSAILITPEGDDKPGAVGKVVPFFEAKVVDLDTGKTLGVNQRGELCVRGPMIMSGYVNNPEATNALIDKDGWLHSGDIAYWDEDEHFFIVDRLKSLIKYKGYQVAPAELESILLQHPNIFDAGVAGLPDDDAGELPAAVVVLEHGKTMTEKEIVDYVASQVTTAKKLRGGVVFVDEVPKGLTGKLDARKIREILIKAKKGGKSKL
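Biochemical qHTS of compounds, final roughly 60 µM downward over six points, against 10 nM purified firefly luciferase using Km concentrations of substrates (10 uM D-luciferin, 10 uM ATP) in Tris acetate pH 7.5 buffer; luminescence output.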
Rab9 promoter act: Rab9 promoter activation. Huh7 Rab9 promoter-luciferase reporter, luminescence, 24 h. Potency, µM (doses to about 9.22 µM), inactives show top-dose activation, negative = inhibition, usual class: activators. hit rate 2.8% among 320,000; also: % of control where 0% means no effect; nearly all actives have a fitted effect of over 60% in size
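Stable Rab9-luc Huh7, 1500 cells/well, 2 h settle; cmpd in DMSO, 24 h, 37 °C/5% CO2; luciferase reagent 10 min RT; luminescence.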
NPC1 promoter act: activates the NPC1 promoter; hit rate 2.4% among 320,000; Potency, µM (series often up to 9.22 µM), inactives show at the highest dose activation, actives largely listed as activators; Huh7 NPC1 promoter luciferase reporter, 24 h; also: % of control where 0% means no effect; nearly all actives have a fitted effect of over 60% in size
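Compounds in DMSO were transferred onto Huh7 NPC1-luciferase reporter cells pre-incubated 2 h; after 24 h at 37 °C, Amplite reagent was dispensed and luminescence recorded 10 min later.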
ELG1 genotox: genotoxicity induction in ELG1-luciferase HEK293T cells | HEK293T ELG1-luciferase reporter, luminescence, 16 h | Potency, µM (series often up to 46 µM), without a hit: at the top dose activity change, positive = activation, actives largely listed as activators | hit rate 1.3% among 330,000; also: % of control where 0% means no effect; nearly all actives have a fitted effect of over 60% in size
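Screening used a luciferase reporter fused to human ELG1 in HEK293T cells. Luminescence was read on a CCD plate imager after 16 hr exposure and 30 min ONE-Glo incubation.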
SMN2 splice up: SMN2 splice variant enhancement; HEK293 SMN2-luciferase splicing reporter, luminescence, 30-36 h; Potency, µM (top dose mostly 46.1 µM), for inactives: at the top dose activity change, positive = activation, most hits filed as activators; AID 1458; hit rate 2.8% among 210,000; also: % of control where 0% means no effect; nearly all actives have a fitted effect of over 55% in size
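HEK293 cells carry an SMN2 […]–luciferase reporter in which exon 7 inclusion puts luciferase in frame. Cells were plated 10-12 h before compound addition, then incubated 30-36 h at 37C. ONE-Glo luminescence was read; sodium butyrate at 4.5 mM final served as control.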
ELG1 DNA repair: inhibitors of ELG1-dependent DNA repair in HEK293T cells | HEK293T ELG1-luciferase reporter, luminescence, 16 h; DNA damage induced by 5-fluorouridine | Potency, µM (doses to about 46.1 µM), for the others: top-dose activity change, negative = inhibition, most hits filed as inhibitors | hit rate 2.3% among 330,000 | AID 504467; also: % is scaled to controls: 0 for no effect and ±100 for the full control effect; nearly all actives have a fitted effect of over 55% in size
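In this reporter screen, reduction of luminescence relative to DMSO vehicle indicated activity. Compounds and 5-fluorouridine were added together to 2,000 cells per well, incubated for 16 hr at 37 °C, then developed with ONE-Glo.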
An asterisk follows results filed as active; [ ] = remark or other dose. Shown are actives, neighbours in structure and some others; about 9.2% of the full set was active somewhere. Calls follow the shape of the dose curve; as a rule, active = well fitted curve in the direction sought with a large enough effect; inconclusive = small, poorly fitted or top-dose-only effect, or another doubt; inactive = no such curve, though single readings can be large; an effect the other way counts as inactive or inconclusive. Potency is read from the fitted curve at half-maximal effect.

What do the screens show for `CCCOc1ccc(C(=O)N2CCCc3ccccc32)cc1`?
FLuc modulator: -5.0%; Rab9 promoter act: 0.3%; NPC1 promoter act: 7.0%; ELG1 genotox: 30.0%; SMN2 splice up: 8.5%; ELG1 DNA repair: 1.9%

Results for O=c1[nH]c(=O)n([C@H]2C[C@H](O)[C@@H](CO)O2)cc1Br ?
FLuc modulator: 3.1%; Rab9 promoter act: 27.0%[46.1 µM]; NPC1 promoter act: 5.9%[46.1 µM]; ELG1 genotox: 12.0%; SMN2 splice up: 10µM*; ELG1 DNA repair: 10.0%

Results for O=C(Nc1cnc2ccccc2c1)c1cccc(-n2cnnn2)c1 ?
FLuc modulator: 23.9µM*; Rab9 promoter act: 4.47µM*; NPC1 promoter act: 3.98µM*; ELG1 genotox: 10.3%; SMN2 splice up: inconclusive; ELG1 DNA repair: inconclusive

How did Cc1ccc(OCC(=O)Nc2nnc(C3CCCO3)s2)c(Br)c1 (stereo not drawn) do in these assays?
FLuc modulator: inconclusive; Rab9 promoter act: -3.4%; NPC1 promoter act: 2.4%; ELG1 genotox: 7.3%; SMN2 splice up: 4.2%; ELG1 DNA repair: inconclusive

How did CCOC(=O)C1=C(COC(=O)COc2ccccc2C(C)C)NC(=O)NC1C (stereo not drawn) do in these assays?
FLuc modulator: -3.7%; Rab9 promoter act: -7.2%; NPC1 promoter act: -3.5%; ELG1 genotox: 0.0%; ELG1 DNA repair: 4.3%

How did COc1ccccc1CC(=O)Nc1cc2oc3ccccc3c2cc1OC do in these assays?
FLuc modulator: -18.5%; Rab9 promoter act: 2.7%; NPC1 promoter act: 2.5%; ELG1 genotox: 1.7%; SMN2 splice up: -29.2%; ELG1 DNA repair: -1.3%

Results for C/C(=N\NC(=O)c1ccoc1C)c1ccccc1 ?
FLuc modulator: 10.7µM*; Rab9 promoter act: 2µM*; NPC1 promoter act: 2.51µM*; ELG1 genotox: inconclusive; ELG1 DNA repair: inconclusive

What do the screens show for `Cc1sc(NC(=O)c2ccco2)c(C(c2cccnc2)N2CCC(C)CC2)c1C` (stereo not drawn)?
FLuc modulator: 2.8%; Rab9 promoter act: -18.9%; NPC1 promoter act: -12.9%; ELG1 genotox: -2.0%; ELG1 DNA repair: 14.9%

How did O=C(CCCc1ccccc1)N1CCc2ccccc21 do in these assays?
FLuc modulator: 2.13µM*; Rab9 promoter act: 0.447µM*; NPC1 promoter act: 1.12µM*; ELG1 genotox: 2.06µM*; SMN2 splice up: 11.2µM*; ELG1 DNA repair: inconclusive

What do the screens show for `CCCCc1nc2c(c3c1C[C@H](C)OC3)CN(C(=O)c1cc(I)ccc1F)CC2`?
SMN2 splice up: -17.4%[9.22 µM]

How did CC1CCCC(C)N1C(=O)COC(=O)CNC(=O)c1ccccc1F (stereo not drawn) do in these assays?
FLuc modulator: 0.5%; Rab9 promoter act: -1.7%; NPC1 promoter act: -2.0%; ELG1 genotox: 2.4%; ELG1 DNA repair: 11.1%

How did COc1cc(/C=C/C(=O)OCC(=O)Nc2ccc3c(c2)OCCO3)ccc1O do in these assays?
FLuc modulator: inconclusive; Rab9 promoter act: -3.6%; NPC1 promoter act: -1.4%; ELG1 genotox: -0.2%; SMN2 splice up: 26.0%; ELG1 DNA repair: inconclusive

How did CN(CCC#N)C(=O)COC(=O)c1ccc2[nH]c3c(c2c1)CCCC3 do in these assays?
FLuc modulator: inconclusive; Rab9 promoter act: 9.2%; NPC1 promoter act: -1.4%; ELG1 genotox: -4.4%; SMN2 splice up: inconclusive; ELG1 DNA repair: inconclusive

What do the screens show for `Cc1ccc(SCC(=O)Nc2cc([N+](=O)[O-])ccc2O)cc1`?
FLuc modulator: 16.9µM*; Rab9 promoter act: 7.2%; NPC1 promoter act: 3.5%; ELG1 genotox: -5.6%; ELG1 DNA repair: inconclusive

How did NC(N)=N/N=C/c1ccc(OCc2ccc(Cl)cc2)cc1 do in these assays?
FLuc modulator: 6.01µM*; Rab9 promoter act: inconclusive; NPC1 promoter act: 3.55µM*; ELG1 genotox: inconclusive; ELG1 DNA repair: inconclusive

What do the screens show for `O=C(/C=C/c1ccc([N+](=O)[O-])cc1)NCc1cccs1`?
FLuc modulator: inconclusive; Rab9 promoter act: -0.2%; NPC1 promoter act: -3.5%; ELG1 genotox: 3.3%; SMN2 splice up: -33.6%; ELG1 DNA repair: inconclusive

What do the screens show for `O=C(Nc1nc2ccccc2s1)c1ccc([N+](=O)[O-])o1`?
FLuc modulator: 6.75µM*; Rab9 promoter act: inconclusive; NPC1 promoter act: inconclusive; ELG1 genotox: 6.6%; ELG1 DNA repair: inconclusive
